# Bioassay records deposited in PubChem by several laboratories.
# An excerpt weighted towards active compounds, which were near 2.8% of everything screened.
# SKKanGAS inh – S. pyogenes SKKanGAS growth inhibitors in kanamycin, primary screen, streptokinase expression inhibitor project, SKKanGAS strain, BacTiter-Glo luminescence; 6 h; 300,000 compounds, 1.3% hits; inhibition, % at 7.5 µM;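 active = mean replicate score, as percent of positive control median, at least 50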;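 note: strain carries kanamycin resistance gene driven by streptokinase promoter and grows in 40 µg/ml kanamycin; loss of luminescence reflects streptokinase promoter inhibition or plain growth inhibition; 0% = median of DMSO wells and 100% = positive control at its reference dose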
# PP5 primary – PP5 phosphatase inhibitors, primary screen, biochemical, fluorescence | Serine/threonine-protein phosphatase 5 (Homo sapiens), P53041 | purified PP5c, OMFP substrate fluorescence | inhibition, % at 6.7 µM | 320,000 compounds, 0.18% hits | AID 1987, 2009;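 active = inhibition above the campaign's mean inhibition across all tested compounds plus 3 SD, cut at about 9.5% in these data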;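 note: 0% = DMSO only and 100% = 100 µM cantharidin control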
# IDE cell activ – human IDE activators in live cells, primary screen, fluorescence polarization, HEK cells, FAbeta-B substrate; Insulin-degrading enzyme (Homo sapiens), P14735; FAbeta-B cleavage; 0% vehicle, 100% cell-free pure enzyme wells; activation, % at 5.96 µM; 340,000 compounds, 0.073% hits; AID 493087, 2011;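 active = activation above the mean of all tested compounds plus 3 SD, set per screening campaign, cut at about 17% in these data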
# PP1 inh – PP1-alpha phosphatase inhibitors, primary screen, counter-screen for PP5 inhibitor project, biochemical, fluorescence, OMFP substrate, single point; Serine/threonine-protein phosphatase PP1-alpha catalytic subunit (Homo sapiens), P62136; purified PP1alpha; inhibition, % at 6.7 µM; 320,000 compounds, 0.9% hits; AID 2235, 2010;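 active = inhibition above the mean inhibition of all tested compounds plus 3 SD, computed separately for each screening campaign, cut at about 15% in these data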
# Target sequence (P62136 whole entry, looked up): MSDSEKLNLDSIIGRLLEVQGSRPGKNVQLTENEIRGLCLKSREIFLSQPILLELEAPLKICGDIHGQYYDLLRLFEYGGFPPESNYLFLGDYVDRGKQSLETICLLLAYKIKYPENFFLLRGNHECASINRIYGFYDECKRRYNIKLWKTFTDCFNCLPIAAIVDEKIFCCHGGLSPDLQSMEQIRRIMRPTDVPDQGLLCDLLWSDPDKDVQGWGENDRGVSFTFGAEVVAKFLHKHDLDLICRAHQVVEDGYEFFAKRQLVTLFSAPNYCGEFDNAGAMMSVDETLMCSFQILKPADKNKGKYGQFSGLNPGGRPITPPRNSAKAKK
# IDE cell inh – human IDE inhibitors in live cells, primary screen, fluorescence polarization, HEK cells, FAbetaB substrate; Insulin-degrading enzyme (Homo sapiens), P14735; FAbetaB cleavage; inhibition, % at 5.59 µM; 320,000 compounds, 0.41% hits; AID 434962, 2010;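 active = percent inhibition above the average of all tested compounds plus 3 SD, set per screening campaign, cut at about 16% in these data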;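 note: IDE supplied by intact live HEK cells; FP after avidin binding of uncleaved biotin substrate so inhibition keeps polarization high; 0% = DMSO wells and 100% = 60 µM reference IDE inhibitor Ii1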
# Granule exo inh – LAMP-1 surface exposure blockers, TALL-104 cells – cell-based, flow cytometry, MLPCN library, primary screen. TALL-104 LAMP-1 surface exposure; cells stimulated with thapsigargin and PMA. inhibition, % at 10 µM. 360,000 compounds, 0.66% hits. AID 651702, 2012;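 active = inhibition above about 55%, limit read from the data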
# Exocytosis CP01 – inhibitors of lytic granule exocytosis, confirmation, TALL-104 cells, flow cytometry, Cherry Pick01 | LAMP-1 externalization; stimulated with PMA plus thapsigargin | AID 651954, 2012 | 1,500 compounds, 11% hits | inhibition, % at 10 µM | shares compounds with Granule exo inh; in the data active = inhibition above about 60%;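 note: 0% = stimulated vehicle wells and 100% = unstimulated wells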
# * = called active by the depositor; . = not tested or not shown.
SMILES,SKKanGAS inh,PP5 primary,IDE cell activ,PP1 inh,IDE cell inh,Granule exo inh,Exocytosis CP01
COC(=O)N/N=C/c1cc(N=Nc2ccccc2)ccc1O,25.9,0.7,4.5,-4.0,3.8,0.6,.
CCOC(=O)c1cnc(Cc2ccccc2)[nH]c1=O,8.7,1.6,1.4,-2.2,3.5,-1.6,.
COc1ccc(CCN(C)C(=O)CSc2ncnc3sccc23)cc1OC,2.9,0.0,2.5,-4.7,-3.0,76.7*,-11.8
CN1CCc2cccc3c2[C@H]1Cc1ccc(O)c(O)c1-3,3.7,1.2,-21.3,1.5,2.1,83.6*,6.2
CCCn1c(C(O)c2cccc(OC)c2)nc2ccccc21 (stereo not given),2.9,.,2.9,.,.,73.2*,-12.8
Cc1ccc(-c2nc3c(c(=O)[nH]c(=O)n3Cc3ccccc3)n2C)o1,.,.,1.9,.,.,97.5*,-12.2
O=C(Nc1ccc(N2CCCC2)c(Cl)c1)c1ccco1,-2.9,3.0,5.5,4.1,-3.4,-2.9,.
CCC(=O)NC(c1ccc(C)cc1)c1cc(Cl)c2cccnc2c1O (stereo not given),.,.,3.4,.,3.4,48.3,.
O=C(Nc1cccc(Cl)c1)c1ccc2c(c1)OCCO2,-7.6,1.3,0.0,3.4,0.8,61.4*,-4.9
Cc1cccc(Oc2sc(C(=O)c3ccccc3)c(N)c2C#N)c1C,34.8,6.1,4.4,2.0,4.7,65.6*,5.3
CCc1ccc(-c2cc3c(=O)n(CC(=O)NCCCN4CCC(Cc5ccccc5)CC4)nc(C)n3n2)cc1,-8.5,-0.7,6.3,0.5,0.2,55.2,.
Cn1c(NCc2ccccc2)nc2cc(-c3ccccc3)sc2c1=O,.,.,.,.,.,0.0,.
O=C(Nc1ccc2c(c1)OCO2)C1CC(=O)N(c2ccc(F)cc2)C1 (stereo not given),-0.8,-0.7,3.8,-1.0,-2.1,8.8,.
Cn1nnc2cc(NC(=O)Nc3cccc(C(F)(F)F)c3)ccc21,-4.3,2.2,-1.8,0.3,8.4,-2.4,.
COc1ccc(OC)c(Nc2nc(-c3ccncc3)nc3ccccc23)c1,-0.1,.,-3.3,.,.,83.2*,-4.5
Cc1nc(-c2ccc(S(=O)(=O)Nc3cccc(S(N)(=O)=O)c3)s2)cs1,5.6,0.3,.,-0.2,-2.1,6.1,.
COc1cc(CCC(=O)Nc2nccs2)cc(OC)c1OC,-0.1,2.4,-0.5,1.5,-0.8,-4.0,.
Cc1nc2ccccc2n1-c1ccccc1,3.0,-2.1,-0.3,-1.1,1.7,0.8,.
CN1CCN(C(=O)c2cccn(Cc3c(Cl)cccc3Cl)c2=O)CC1,-3.5,1.4,4.0,-1.8,2.5,-0.6,.
CN(C)CCNc1nc2sc3c(c2c(=O)n1Cc1ccccc1)CCCCC3,2.2,.,2.5,.,.,57.4*,6.2
O=C(CNCc1ccc(Cl)cc1)Nc1cc(S(=O)(=O)N2CCCC2)ccc1Cl,.,.,2.4,.,.,77.4*,-9.3
O=C(CSc1nc2ccccc2[nH]1)Nc1cc(C(F)(F)F)ccc1N1CCOCC1,-3.6,2.8,-3.9,2.9,-1.9,62.4*,-3.2
Cc1ccc2nc(-c3ccc(N4C(=O)CC(N5CCN(CCO)CC5)C4=O)cc3)sc2c1 (stereo not given),2.6,-1.4,3.5,-2.5,6.1,66.3*,62.1*
COC(=O)c1ccc(N2CCCCC2)c(NC(=O)c2ccco2)c1,-14.9,3.9,5.2,7.2,0.2,93.0*,-4.5
C=C1CC2(OC1=O)c1ccccc1CCc1ccccc12,.,.,-4.6,.,.,90.2*,-10.1
SMILES,SKKanGAS inh,PP5 primary,IDE cell activ,PP1 inh,IDE cell inh,Granule exo inh,Exocytosis CP01
O=C(Nc1nc2ccccc2n1CCN1CCCCC1)c1ccco1,-4.6,0.7,-4.6,-0.9,6.4,2.7,.
COc1ccc(C2=CC(c3ccc(F)cc3)n3nnnc3N2)cc1 (stereo not given),3.3,3.1,-2.2,2.8,9.7,1.3,.
COc1ccc(C(=O)Nc2sc3c(c2C(=O)NCc2ccco2)CCCC3)cc1OC,7.8,2.2,2.3,-1.6,2.8,55.8*,4.8
CC(C)(C)C1CCC(N2CCN(c3ccccc3)CC2)CC1 (stereo not given),2.3,5.1,2.9,-4.5,-1.4,13.7,.
O=C(COC(=O)/C=C/c1ccc(Cl)cc1Cl)NCC1CCCO1 (stereo not given),.,.,2.5,.,-3.9,-0.7,.
Oc1ccccc1N1CCN(c2ccc3ccccc3n2)CC1,3.7,3.6,0.8,-0.5,7.0,65.7*,-13.5
Cc1ccc2nc3c(cc(C(=O)NCCc4ccccc4)c(=N)n3CCCN3CCOCC3)c(=O)n2c1,-0.7,0.7,0.7,-0.5,-2.4,80.2*,-1.7
COc1ccc(-c2cc3nc4n(c(=O)c3s2)CCCCC4)cc1,12.1,0.0,-2.4,-1.8,-2.2,0.5,.
COc1ccccc1C(=O)NCC1(c2ccccc2)CCCC1,6.8,0.9,1.0,0.0,4.7,80.5*,-0.9
COc1ccc(CN(C)C(=O)c2ccc(NS(=O)(=O)c3ccc(F)cc3)cc2)c(OC)c1OC,-4.5,-0.4,9.8,-2.7,2.0,1.7,.
O=C(CN1C(=O)N/C(=C\c2ccccc2OCc2ccc(C(=O)O)cc2)C1=O)Nc1ccc(F)cc1,12.2,-0.7,4.8,0.3,-1.4,3.7,.
O=c1c2c3c(sc2nc(N2CCNCC2)n1CCc1ccccc1)CCCCC3,1.8,0.7,-3.2,1.2,8.7,59.6*,11.4
O=C(Nc1ccc(S(=O)(=O)N2CCCC2)cc1)c1ccc(Br)o1,-11.2,-0.4,0.9,0.9,-0.2,79.6*,-2.3
CC1(c2ccc(C#N)cc2)NC(=O)N(CC(=O)Nc2cc(S(=O)(=O)N3CCOCC3)ccc2Cl)C1=O (stereo not given),8.1,1.6,2.7,7.7,4.7,-3.1,.
Cc1ccc(O)c(C(=O)c2cc(C#N)c(=O)n(-c3c(C)n(C)n(-c4ccccc4)c3=O)c2)c1,6.1,-0.2,-9.8,-0.8,6.9,-2.5,.
CN(C)CCC(=O)C(Cc1ccccc1)c1ccccc1 (stereo not given),-5.9,5.1,3.8,-1.7,5.5,96.8*,18.4
CCC(C(=O)NCCc1ccc(C)cc1)n1nc(C)c2c(C)n(-c3ccccc3)nc2c1=O (stereo not given),0.5,2.5,-6.7,2.1,8.4,85.7*,-3.5
